Drawing on the supplement of paper PMC6555819, this text covers PBM binding z-score for 22 sequences.

For the assay, the system named is RARb homodimer (NR concentration 270 nM). Put plainly: PBM binding z-score (relative to random genomic background probes); higher = stronger binding; sequences stand for … in GC…GCGATTGACAGCGTAGAATGAAGG
Put shortly: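 Binding buffer was PBS pH 7.4 with 2% milk, 0.02% Triton X-100, 1 mM DTT, 0.2 mg/mL BSA and 0.4 mg/ml salmon testes DNA. In it, ligand-free nuclear receptor dimers were incubated 1 h on custom Agilent 4×180K protein-binding microarrays carrying double-stranded probes. Antibodies against each partner (one per run) detected binding, and z-scores were calculated against random background probes after regression normalization of scanned fluorescence.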
The sequence AATATTAGTTGAGACGAGGGCAACCGATAGGTTG registered a PBM binding z-score of 1.28.
Under TCGAGTAGGTTAGGGTCATTCAGAATGGCGTCGA stands 3.05; under TAGCCTAGGTAATTCAGGGGCCAGTATAGAAAGC, 0.306; under CAAACTAGGTCAAGGTCGAAGTCGGTTTGTGCCA, 3.74.
AATACACGGTCATCGTAGGCCAGAGTACGCACAG showed a PBM binding z-score of 2.36.
With CGGACTAGGTCAAGGACAGTGAATCTCCGCACGC the figure was 2.94; with CATACAGGGTCAGCTACGCCAGAGTAGGGACGGC, 2.9.
The sequence AGAACGAGGGCGCGCTGAGTTGATAGCAGAGTAG came in with a PBM binding z-score of -0.416.
CGTCAAAGTTCAACTAGGGTAACGTAAAGCACGC: the PBM binding z-score was 4.3.
With GCTCGGAGGAAAAGGTCAGAGCTTTGTCCGTAGA the figure was 4.
For the sequence CCTTACGTGTCAAGGTTATAGCACGGGTGGTACG, the PBM binding z-score turned out to be 1.28.
With CCTCCTAGGTCAATGGTCAGCTAAAGCAGCTCGC the figure was 3.17.
On to CCGACTGGGGCATAAAGGTTACCATACCATCCGG, for which the PBM binding z-score stood at 2.16.
With TCTGCTAGGTCAGTTGGTCAGCTACCGAGCTGCC the figure was 2.77; with GCTTGTAGATCAGGGTTAAGAAAGACTAAGCTAA, 0.053; with TGATATAGGTAATACAGGTGAAAGTCGGCATCTA, 0.513.
Under TCTTGTAGATCAGCATGTTAAGAAAGCTGGCCAA stands -0.787; under CGAACTAGGTTATTGACAGGACAGTGAATAGTAA, 0.991; under ATCGAAAGGTCGACGAGGTGACTATACACCGTTT, 3.13.
Under GCTGCTAGGTCAGGGTGGTCAGCTAACGGGTACG stands 3.07; under ACTAGCAGGCCCAGTTTGGGTCACTCAAACAAAG, 1.42.
Turning to AGAATGAGGTTACCAAATATCAGGGAAACGCTTG, the PBM binding z-score turned out to be 0.779.
